High-throughput results as filed in PubChem.
aGlu spleen mod = qHTS Assay for Inhibitors and Activators of Human alpha-Glucosidase From Spleen Homogenate | Lysosomal alpha-glucosidase (Homo sapiens), P10253 | human spleen homogenate, 4-MU-alpha-glucoside fluorescence | Potency, µM (doses to about 79.9 µM), inactives show at the highest dose activity change, negative = inhibition, usual class: inhibitors | 240,000 compounds, 0.006% hits | AID 2112, 2009;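 also: potency is read from the fitted curve at half-maximal effect; 0% = enzyme with vehicle and -100% = no enzyme basal signal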
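Enzyme source: human spleen homogenate, 1 ug/well. Buffer 50 mM citric acid/K phosphate pH 5.0, 0.01% Tween-20. 4-MU-alpha-glucoside 1 mM; 37 C x 40 min; NaOH/glycine stop; fluorescence.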
GAA inh = qHTS Assay for Inhibitors of Human alpha-Glucosidase as a Potential Chaperone Treatment of Pompe Disease | Lysosomal alpha-glucosidase (Homo sapiens), P10253 | purified human GAA, 4-MU-alpha-glucoside fluorescence | Potency, µM (highest dose often 76.9 µM), for inactives: top-dose activity change, negative = inhibition, hits mostly inhibitors | 200,000 compounds, 0.005% hits | AID 1466, 2008;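 also: potency is read from the fitted curve at half-maximal effect; plate controls were uninhibited enzyme wells for no effect and no-enzyme background for full effect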
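Human alpha-glucosidase, 4 nM, pre-mixed with test compounds before 400 uM 4-methylumbelliferyl substrate; 20 min room temperature at pH 5.0. Fluorescence read after pH 10 stop; AC50 values from Hill-equation fits.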
FBPA coupling cs = qHTS Assay for Inhibitors of Fructose-1,6-bisphosphate Aldolase from Giardia Lamblia: Coupling assay counterscreen; AID 2472, 2010; 290,000 compounds, 0.67% hits; activity change, negative = inhibition, % at 58.2 µM, hits read low; coupling enzyme system counterscreen, AmpLite Red fluorescence; in the data active = activity change below about -30%
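Activity here indicates interference with the coupling reaction, not aldolase inhibition. Compounds at 57.5 uM final met coupling enzymes for 10 min at RT; substrate and AmpLite Red detection followed, with a 525/598 nm fluorescence read after 20 min.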
B2AR arrestin = qHTS assay of beta-arrestin-biased ligands of beta2-adrenergic receptor; Beta-2 adrenergic receptor (Homo sapiens), P07550; beta-arrestin recruitment to beta2AR, cell-based reporter; Potency, µM (top dose mostly 46.1 µM), inactives show at the highest dose activation, usual class: activators; 330,000 compounds, 0.02% hits;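 also: potency is read from the fitted curve at half-maximal effect; 0% = DMSO controls and full agonism = EC100 isoproterenol or metaproterenol; nearly all actives have a fitted effect of over 65% in size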
Target sequence (P07550 whole entry, looked up): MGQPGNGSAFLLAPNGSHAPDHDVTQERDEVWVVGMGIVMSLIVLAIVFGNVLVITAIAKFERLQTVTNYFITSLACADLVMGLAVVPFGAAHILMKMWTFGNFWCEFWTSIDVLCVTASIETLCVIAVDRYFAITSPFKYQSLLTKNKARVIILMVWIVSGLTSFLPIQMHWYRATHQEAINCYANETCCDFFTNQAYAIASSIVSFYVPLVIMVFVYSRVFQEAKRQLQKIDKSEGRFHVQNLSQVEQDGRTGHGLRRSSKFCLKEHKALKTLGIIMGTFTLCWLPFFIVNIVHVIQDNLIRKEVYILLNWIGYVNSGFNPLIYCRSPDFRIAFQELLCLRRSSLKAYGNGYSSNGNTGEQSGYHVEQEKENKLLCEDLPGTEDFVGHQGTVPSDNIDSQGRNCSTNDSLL
GAA glycogen = qHTS Assay for Inhibitors and Activators of Human alpha-Glucosidase Cleavage of Glycogen; recombinant GAA, glycogen substrate, Amplex Red glucose oxidase fluorescence; AID 2100, 2009; 300,000 compounds, 0.38% hits; Lysosomal alpha-glucosidase (Homo sapiens), P10253; Potency, µM (series often up to 76.4 µM), without a hit: at the highest dose activity change, negative = inhibition, hits mostly inhibitors;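 also: potency is read from the fitted curve at half-maximal effect; 0% = full enzyme reaction and -100% = no-enzyme basal signal; the screen sought inhibitors and activators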
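Recombinant human enzyme (4 nM); glycogen substrate; 37 C, 40 min, pH 5.0. Readout: coupled glucose oxidase/Amplex Red fluorescence.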
Numbers without * were called inactive; u = inconclusive; x = not tested or not shown; ! = not active in a repeat; [ ] = dose if it differs, or a comment. This is a sample that favours compounds with a hit; in the whole collection about 0.85% have one here. Unless noted, calls follow the shape of the dose curve; as a rule, active = well fitted curve in the direction sought with a large enough effect; inconclusive = small, poorly fitted or top-dose-only effect, or another doubt; inactive = no such curve, though single readings can be large; an effect the other way counts as inactive or inconclusive. Unless noted, % is scaled to controls: 0 for no effect and ±100 for the full control effect.

SMILES	aGlu spleen mod	GAA inh	FBPA coupling cs	B2AR arrestin	GAA glycogen
COC(=O)N[C@H](c1ccccc1)C(C(C)=O)C(=O)OC (some centres not stated)	-1%	x	9	x	x
Cc1nnc(N/N=C/c2ccc(Br)cc2)n1N	x	x	0	-1%	u
Oc1ccc(Cl)cc1N=Cc1sc2ccccc2c1Cl	10%	5%	-1	0%	2.8µM*
CCC(=O)NC(c1cccs1)c1ccc2cccnc2c1O (configuration not stated)	6%	x	0	13µM*	-3%
CCO/C=C1/C(=O)N(C)C(=O)c2cc(OC)ccc21	6%	-1%	-43*	0%	8%
O=S(=O)(NCc1ccco1)c1ccc(S(=O)(=O)N2CCCC2)cc1	3%	u	-4	0%	35µM*
N#Cc1c(N)sc2c1CCCCCC2	1%	3%	-5	0%	u
Cc1ccc(C(C)C)n1C(=O)OC(C)(C)C	-4%[17.4 µM]	x	1	x	x
CCOC(=O)c1c(C)oc2c1cc(O)c1ccccc12	-13%	1%	-14	0%	u
COc1cc(C2C3=C(CCCC3=O)Nc3[nH]n(-c4ccccc4)c(=O)c32)ccc1O (configuration not stated)	-12%	3%	-15	0%	28µM*
COc1ccc(-c2cnc(NCc3ccc(C)cc3)n2C)cc1	x	x	x	x	10µM*
O=C1OC(Nc2cc(Br)cc3cccnc23)c2ccccc21 (configuration not stated)	-6%	8%	-40*	-1%	-7%
COc1cc(OC)c2c(c1)OC1Cc3cc(OC)c(OC)cc3C2O1 (configuration not stated)	-11%[17.4 µM]	x	-1	x	x
COC(=O)CCC(=O)OC1(C)C(=O)C=C2C=C(C3CC3)N(C3CC3)C=C2C1=O (configuration not stated)	6%[17.4 µM]	x	-47*!	0%	3%
CC1CCN(S(=O)(=O)c2ccc3c4c2CC(=O)N4CC(C)S3)CC1 (configuration not stated)	x	x	-33*	0%	x
CCCC(=O)Nc1nc(C)c(-c2csc(Nc3cc(OC)ccc3OC)n2)s1	-10%	-10%	-1	0%	u
COc1cc(C/C=C\c2ccccc2)c(OC)cc1O	-6%	x	-47*	x	x
Cc1[nH]n(-c2cccc3ccccc23)c(=O)c1/C=N/c1sc2c(c1C#N)CCC2	4%	-15%	9	0%	20µM*
CC(C)C[C@H](N)C(=O)N[C@H](C(=O)N[C@@H](CCCN=C(N)N)C(=O)N[C@H](CS)C(=O)NCC(=O)N[C@@H](CCCCN)C(=O)N[C@@H](Cc1cnc[nH]1)C(=O)N[C@@H](CO)C(=O)N[C@@H](CCCN=C(N)N)C(=O)O)C(C)C	4%	x	1	x	x
C/C=C(/C(=C/C)c1ccc(O)cc1)c1ccc(O)cc1	2%	u	4	1.5µM*	-14%
O=C(O)c1ccc(O)c(O)c1	-10%	-13%	-8	4%	5µM*
CCc1nnc(N/N=C/c2ccc(N3CCC(C)CC3)c([N+](=O)[O-])c2)n1N	-15%	2%	-27	0%	u
Cc1ccc(NC(=O)COC(=O)c2cccc(C)c2[N+](=O)[O-])cc1S(=O)(=O)N1CCCCC1	x	x	x	0%	x
Cc1cccc(-n2c3nc(=O)[nH]c(=O)c-3cc3cc([N+](=O)[O-])ccc32)c1	-4%	-3%	-8	0%	9%
Oc1ccc(-c2nc3cnccn3c2Nc2ccc3c(c2)OCCO3)cc1	-3%	3%[15.4 µM]	-3	0%	16µM*
SMILES	aGlu spleen mod	GAA inh	FBPA coupling cs	B2AR arrestin	GAA glycogen
O=C(CCN1CCN(c2ccccc2)CC1)N/N=C/c1ccc(O)c(O)c1O	4%	8%	-40*	0%	u
COC(=O)CCC(=O)OC1(C)C(=O)C2=CN(C3CCCC3)C(c3ccc(OC)cc3)=CC2=C(Br)C1=O (configuration not stated)	5%[17.4 µM]	x	-41*	-1%	-3%
Cc1cc(C(=O)NNc2ccc(C(C)C)cc2)n(C(C)(C)C)n1	-6%	x	-2	-1%	28µM*
CCCC=O	5%	x	x	x	x
CO[C@H]1COC(=O)C/C=C\[C@@H](C)COC(=O)[C@@H](OCc2ccccc2)/C=C\[C@@H]1C	1%[17.4 µM]	x	1	x	x
Oc1ccc(/C=N/Nc2cccc3cccnc23)c(O)c1	-10%	-2%	-3	0%	25µM*
O=C(O)CO	-1%	x	2	x	x
O=[N+]([O-])c1cc(CN2CCCC2)c2cccnc2c1O	-8%	-2%	-35*	-1%	-12%
c1ccc2[nH]c(CN3CCOCC3)nc2c1	0%	-1%	3	0%	-2%
C=CCN1C=C2C(=O)C(C)(OC(=O)CCC(=O)OC)C(=O)C(Br)=C2C=C1c1ccc(OC)cc1 (configuration not stated)	5%[17.4 µM]	x	-41*!	0%	-5%
C=C(c1ccc(O)cc1)c1ccc(O)cc1	-14%	-1%	1	0%	-20%
COc1ccc(Cl)cc1N(CC(=O)N1CCCCCC1)S(C)(=O)=O	x	x	0	0%	6%[76.3 µM]
O=C(NCCO)c1ccc(-c2nnc(Nc3ccc(OC(F)(F)Cl)cc3)c3ccccc23)cc1	x	x	x	x	-17%[76.3 µM]
NC(=O)c1ccc(-n2nnnc2SCC(=O)c2ccc(O)c(O)c2)cc1	-22%	2%	8	0%	u
Cc1cc[n+](C2=C([O-])c3ccccc3C(=O)/C2=N\S(=O)(=O)c2cccs2)cc1C	0%	2%	-63*	-1%	15%
Cc1cc(NC(=O)COc2cccc(C)c2C)no1	3%	-4%	-3	0%	-6%
CCOC(=O)C1CCc2sc(N)c(C#N)c21 (configuration not stated)	6%	-13%	-13	-1%	5µM*
O=C(Nc1ccc(N2CCOCC2)c(Cl)c1)c1cc2ccccc2o1	0%	-7%	-33*	0%	-12%
O=c1cc(-c2ccc(O)cc2)oc2c(O)c(O)c(O)c(O)c12	-3%	0%	-66*	-1%	u
O=C1Cc2cc(S(=O)(=O)N3CCN(c4cccc(C(F)(F)F)c4)CC3)ccc2N1	x	x	x	x	9.5µM*
O=C1CCCc2c1sc1nc3n(c(=O)c21)CCCCC3	u	-2%	4	0%	0%
